Calls of active or inactive are those of the source. The call rests on the fitted dose curve; in most records, active means well fitted curve in the direction sought with a large enough effect in the repeat runs; inconclusive means weak or mixed curves; inactive means flat fitted curve, though single readings scatter.
Assay: qHTS assay to test for compound auto fluorescence at 535 nm (green) in HepG2 cell free culture (AID 720686)
Details: Cell-free medium, green autofluorescence 485/535 nm; series mostly up to 91.3 µM; fluorescence, % of fluorescein control: at the top concentration
Source text: U.S. Tox21 Program National Center for Advancing Translational Sciences [NCATS] NIH Chemical Genomics Center [NCGC] U.S. Environmental Protection Agency [EPA] National Institutes of Environmental Health Sciences [NIEHS] National Toxicology Program [NTP] U.S. Food and Drug Administration [FDA] Tox21 Assay Overview: Compound auto fluorescence often interferes with screening of the compound library against various biological targets and signaling pathways. Some of these compounds may have fluorophoric properties. Such properties may interfere with the assay outputs resulting in false positives and/or negatives. To decrease such complications and ensure the compound activities are relevant in terms of biological response, the Tox21 10K compound library was screened for auto fluorescence. From the fluorophores used as reporter signals in our screening assays, the auto fluorescence equivalencies of compounds against three fluorophores have been evaluated: Triamterene, Fluorescein and Rose Bengal sodium for blue, green and red fluorescence, respectively. The fluorescence intensities were measured using Excitation/Emission wavelengths at 405/460nm, 485/535nm and 540/590nm for blue, green and red labels, respectively. This assay includes the green fluorescence data.
Tox21 Assay Protocol Summary: 5 uL of culture medium (MEM containing 10% FBS) per well was dispensed into black wall/clear bottom 1536-well plates using a Multidrop Combi Dispenser (ThermoFisher Scientific, Waltham, MA). After 23 nL compound or DMSO vehicle was transferred into assay plate by a pintool work station (Kalypsys, San Diego, CA), fluorescence intensities in the assay plates were measured by an Envision (PerkinElmer, Shelton, CT) plate reader using three labels for measuring blue, green and red fluorescence at […] 460, 535 and 590nm respectively.
On the % scale 0 is the no-effect control and ±100 the full control effect.

SMILES | fluorescence, % of fluorescein control | outcome
COc1ccc([C@@H]2Sc3ccccc3N(CCN(C)C)C(=O)[C@@H]2OC(C)=O)cc1 | -0.258% [at 46 µM] (inactive) | –
CC1=CCC(C(C)C)C=C1 (stereo not given) | -0.174% (inactive) | –
CCN(CC)C(C)CN1c2ccccc2Sc2ccccc21 (stereo not given) | -0.0641% [at 18.6 µM] (inactive) | –
CC1(C)[C@H]2CC[C@]1(C)[C@H](O)C2 | – | inactive
NC(=S)N/N=C/c1cccnc1 | -0.055% [at 46 µM] (inactive) | –
Cc1cccc(Oc2ccccc2)c1 | 0.0333% (inactive) | –
Cc1ccccn1 | – | inactive
CC(=O)[C@@]1(O)CC[C@H]2[C@@H]3C[C@H](C)C4=CC(=O)CC[C@]4(C)[C@H]3CC[C@@]21C | 0.257% [at 46 µM] (inactive) | –
CC(C)c1cccc(C(C)C)c1NC(=O)NS(=O)(=O)c1cc(C(C)(C)O)co1 | 0.0385% (inactive) | –
CC(C)CCCCCCOC(=O)c1ccc(C(=O)OCCCCCCC(C)C)c(C(=O)OCCCCCCC(C)C)c1 | -0.0183% (inactive) | –
O=C(Cl)c1c(Cl)cccc1Cl | 0.0643% [at 95.7 µM] (inactive) | –
CCCCCCOC(=O)CCC | -0.0886% (inactive) | –
C[C@@H](C1=C(CCN(C)C)Cc2ccccc21)c1ccccn1 | -0.167% [at 46 µM] (inactive) | –
Cl/C(=C\n1cncn1)c1ccc(Cl)cc1Cl | -0.0002% [at 46 µM] (inactive) | –
CC(=O)Nc1ccc(/C=N/NC(N)=S)cc1 | – | inactive
Nc1nc(N)c2nc(CNc3ccc(C(=O)N[C@@H](CCC(=O)O)C(=O)O)cc3)cnc2n1 | – | inactive
COc1ccccc1OC(=O)Oc1ccccc1OC | 0.0868% [at 46 µM] (inactive) | –
COC(Cc1ccccc1)OC | -0.0141% (inactive) | –
CCCCOc1cc(C(=O)OCCN(CC)CC)ccc1N | 0.0068% [at 18.6 µM] (inactive) | –
CCCCCCCCC(CO)CCCCCC (stereo not given) | 0.0157% (inactive) | –

SMILES | fluorescence, % of fluorescein control | outcome
O=C(c1ccc(O)cc1)c1ccc(O)cc1 | -0.0506% (inactive) | –
NCCCOCCOCCOCCCN | 0.0645% (inactive) | –
Cc1cc(O)ccc1N | 1.57% (inactive) | –
C[C@H](CCC(=O)O)[C@H]1CC[C@H]2[C@@H]3[C@H](O)C[C@@H]4C[C@H](O)CC[C@]4(C)[C@H]3CC[C@]12C | – | inactive
O=C(NN1CCCC1)NS(=O)(=O)c1ccc(Cl)cc1 | -0.0863% [at 46 µM] (inactive) | –
CCOC(=S)SSC(=S)OCC | – | inactive
C1CCC2OC2C1 (stereo not given) | 0.157% [at 95.7 µM] (inactive) | –
CCCCOC(=O)/C=C\C(=O)OCCCC | 0.0139% [at 95.7 µM] (inactive) | –
Cc1ccc2c(ccc3ccccc32)c1 | 0.0063% (inactive) | –
O=CNc1ccccc1 | -0.011% (inactive) | –
Cc1occc1S | 0.0388% (inactive) | –
CCCCCCCCCCCCCCCBr | 0.0457% [at 46 µM] (inactive) | –
C[Si](C)O[Si](C)(C)O[Si](C)(C)O[Si](C)C | 0.116% (inactive) | –
Cc1cccc(OCCOc2cccc(C)c2)c1 | 0.0457% [at 95.7 µM] (inactive) | –
Cc1ncsc1CCO | -0.112% (inactive) | –
Oc1ccc2c(c1)OCO2 | 0.0157% (inactive) | –
CCCCC(CC)COCCCN (stereo not given) | 0.0475% (inactive) | –
COc1ccc(OC)c(OC)c1 | 0.0326% (inactive) | –
Oc1ccc(C(O)CNCCCCCCNCC(O)c2ccc(O)c(O)c2)cc1O (stereo not given) | -0.0161% [at 46 µM] (inactive) | –
CCOC(=O)CC(=O)c1cc(F)c(Cl)nc1Cl | -0.0063% [at 95.7 µM] (inactive) | –

From PubChem BioAssay (Tox21)
